Source: PubChem BioAssay (Milwaukee Institute for Drug Discovery)
Cy5 interf NS3h: counter-screen for HCV NS3 helicase inhibitors: fluorescence interference | Cy5-dT15 DNA with NS3h; actives lie on both sides; signal over control mean, under 1 quenches | fluorescence interference ratio at 100 µM | hit rate 6% among 16,000;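 active means compound fluorescence over control fluorescence at most 0.8, a quencher, or at least a set upper limit, an enhancer; inactive means ratio between 0.8 and the set upper limit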
HCV NS3h FP: hepatitis C NS3 helicase inhibition, primary screen. NS3h Cy5-dT15 DNA binding, fluorescence polarization. hit rate 1.6% among 16,000. inhibition, % at 100 µM;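 active means inhibition above the average over every tested compound plus 3 SD, cut at about 40% in these data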
HCV NS3h conf: hepatitis C NS3 helicase inhibition, confirmation. shares compounds with HCV NS3h FP. NS3h binding to Cy5-dT15 DNA, fluorescence polarization. inhibition, % at 100 µM. hit rate 20% among 240. AID 720485;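 active means percent inhibition of 50% or more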
SSB FP counter: E. coli SSB-DNA binding inhibition, NS3h counter-screen; AID 720486; shares compounds with HCV NS3h FP; hit rate 40% among 240; inhibition, % at 100 µM; E. coli SSB binding Cy5-dT15, fluorescence polarization;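 active means inhibition of at least 50%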;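 further: displacers lower Cy5 polarization so higher inhibition means more SSB displaced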
Target sequence (P0AGE0 whole entry, looked up): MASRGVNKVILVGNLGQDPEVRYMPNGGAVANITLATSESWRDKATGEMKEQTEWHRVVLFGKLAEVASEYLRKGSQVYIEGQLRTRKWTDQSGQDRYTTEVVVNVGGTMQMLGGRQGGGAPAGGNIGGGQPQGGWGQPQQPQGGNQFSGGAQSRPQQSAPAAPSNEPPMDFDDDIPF
Cy5 SSB interf: Cy5 fluorescence interference in NS3h counter-screen. shares compounds with HCV NS3h FP. Cy5-dT15/E. coli SSB fluorescence interference; actives lie on both sides. fluorescence interference ratio at 100 µM. hit rate 8% among 240;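 active means fluorescence interference ratio at or above 1.2, signal boosting, or at or below 0.8, signal quenching; inactive means ratio between 0.8 and 1.2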;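 further: ratio of compound well signal to mean negative control signal so 1 means no effect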
Cy5 interf conf: Cy5 fluorescence interference, confirmation counter-screen | Cy5-dT15 DNA/NS3h fluorescence interference counterscreen | shares compounds with HCV NS3h FP | hit rate 44% among 240 | fluorescence interference ratio at 100 µM, hits read low | AID 720489;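 active means fluorescence interference ratio at or below 0.8 quencher or at or above a set limitenhancer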;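 further: ratio of compound fluorescence to mean of negative controls so 1 means no interference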
* = called active by the depositor; nt = not tested or not shown. A selection: hits, their analogues and other compounds. The true share with any hit is near 6.9%.

SMILES	Cy5 interf NS3h	HCV NS3h FP	HCV NS3h conf	SSB FP counter	Cy5 SSB interf	Cy5 interf conf
Cc1ccc(N2C(=O)c3ccccc3NC2c2cccc(F)c2)cc1 (stereo not given)	1.11	30.1	9.7	7.8	0.972	0.722*
O=C(Nc1c(C(=O)N2CCOCC2)cnn1-c1ccccc1)c1ccccc1	1.03	-1.8	nt	nt	nt	nt
COc1ccc(COC(=O)C2=C(C)NC3=C(C(=O)CCC3)C2c2coc3ccccc3c2=O)cc1 (stereo not given)	1.05	-6.0	nt	nt	nt	nt
COc1cccc(/C=C2/SC(N)=NC2=O)c1	1.28*	52.6*	-8.3	2.9	0.972	1.03
CC(C)CCNC(=O)C(=O)NCc1ccc(Cl)cc1	1.08	9.0	nt	nt	nt	nt
Cc1cc(/C=C2\C(=O)NC(=O)N(c3cccc(F)c3)C2=O)c(C)n1C	1.09	6.8	nt	nt	nt	nt
COc1ccc(S(=O)(=O)N2CCN(C(=O)c3cccc(F)c3)CC2)cc1	1.02	2.7	nt	nt	nt	nt
O=C(Cc1ccc(Cl)cc1)Nc1ccc2c(c1)OCO2	0.993	10.3	nt	nt	nt	nt
COc1cccc(NC(=O)COc2ccc(Br)cc2C(C)(C)C)c1	0.993	10.9	nt	nt	nt	nt
Cc1cccc(N2C(=O)NC(=O)/C(=C\c3cc(Br)c(O)c([N+](=O)[O-])c3)C2=O)c1	0.988	31.5	31.9	62.4*	0.928	0.75*
COc1ccccc1N1CCN(C(=O)c2ccc(I)cc2)CC1	1.05	15.4	nt	nt	nt	nt
C=C(C)COc1ccccc1/C=C1\N=C(c2cccs2)OC1=O	1.04	7.3	nt	nt	nt	nt
CCN(CC)CCN1C(=O)c2ccccc2NC1c1cccc(F)c1 (stereo not given)	1.09	41.3*	4.4	10.2	0.937	0.957
Cc1ccc(OCCOc2ccc(C=O)cc2)cc1C	0.988	11.8	nt	nt	nt	nt
COc1ccc(S(=O)(=O)N2CCN(S(=O)(=O)c3ccc(C)cc3)CC2)cc1	1.07	6.3	nt	nt	nt	nt
O=C(c1ccc(Br)cc1)N1CCN(c2ccc(Cl)cc2[N+](=O)[O-])CC1	1.02	6.3	nt	nt	nt	nt
COc1cc(OC)c(/C=C2\C(=O)NC(=O)N(c3cccc(C)c3)C2=O)cc1Br	1.04	-0.7	nt	nt	nt	nt
Cc1ccc(NCCC(=O)c2cccs2)cc1	1	2.7	nt	nt	nt	nt
Cc1cc(C)cc(CSCC(=O)Nc2c(C)cccc2C)c1	0.97	8.7	nt	nt	nt	nt
CC(N/C=C1/CC(=O)NC1=O)c1ccccc1 (stereo not given)	0.981	18.4	nt	nt	nt	nt
COC(=O)c1c(N=CN(C)C)c(C#N)c2n1CCCCC2	0.946	-3.0	nt	nt	nt	nt
O=C(CCN1C(=O)c2ccccc2C1=O)NCc1ccccn1	0.966	6.7	nt	nt	nt	nt
Clc1ccccc1Cc1noc(-c2ccc(Br)cc2)n1	1.11	-1.8	nt	nt	nt	nt
COc1ccc(CC(=O)Nc2ccc(C)c(NC(=O)c3ccccc3)c2)cc1OC	0.972	-25.6	nt	nt	nt	nt
Nc1c(Cl)cc(N2C(=O)C=CC2=O)cc1Cl	0.958	54.4*	61.6*	15.0	0.902	0.878
SMILES	Cy5 interf NS3h	HCV NS3h FP	HCV NS3h conf	SSB FP counter	Cy5 SSB interf	Cy5 interf conf
CCN(C)c1ccc(C=C2C(=O)NC(=O)NC2=O)cc1	1.86*	91.6*	111.3*	95.1*	1.49*	2.2*
O=C(Nc1cccc(Oc2ccc(C(=O)O)c(C(=O)O)c2)c1)c1ccc(-c2ccccc2)cc1	1.06	51.6*	16.1	18.7	0.9	0.741*
Cc1ccc(C)n1-c1ccc(CC(=O)O)cc1	1.11	84.9*	66.9*	96.4*	0.937	0.839
O=C(Nc1ccccc1)Nc1nnc(-c2ccc(Cl)cc2)s1	1.01	6.2	nt	nt	nt	nt
COc1ccc(C(=O)CSc2nnc(SCC(=O)c3ccc(OC)cc3)n2-c2ccccc2)cc1	0.876	8.5	nt	nt	nt	nt
Cn1c2ccc(CC(N)=O)cc2c2cc(CC(N)=O)ccc21	1.16	44.5*	2.3	7.8	1.08	0.838
CC(=O)c1ccc2c(c1)c1ccccc1n2C	0.979	18.5	nt	nt	nt	nt
Cc1ccc(N2CC(C(=O)NCC(C)O)CC2=O)cc1 (stereo not given)	1.01	-5.5	nt	nt	nt	nt
Cc1cc(/C=C2\C(=O)NC(=O)N(c3ccccc3F)C2=O)c(C)n1C	1.15	8.2	nt	nt	nt	nt
O=C1NN(c2ccc(Br)cc2)C(=O)/C1=C\c1ccc(-c2cccc(C(=O)O)c2)o1	0.933	23.4	nt	nt	nt	nt
O=C1OC2C=CC(Br)=CC2C=C1C(=O)N1CCSC1c1ccc2c3c(cccc13)CC2 (stereo not given)	0.997	12.6	nt	nt	nt	nt
O=C(Nc1ccc(S(=O)(=O)N2CCCCCC2)cc1)c1ccc(F)cc1	0.86	1.7	nt	nt	nt	nt
O=C1NC(=S)S/C1=C/c1ccc(OCc2ccc(Cl)cc2)cc1	0.972	18.7	nt	nt	nt	nt
CCN(CC)c1ccc(/C=C/c2[nH]c(=O)[nH]c(=O)c2[N+](=O)[O-])c(OC)c1	0.918	53.5*	8.7	18.7	0.869	0.872
CCOc1ccc(NC(=O)/C(=C/c2ccccc2)c2ccccc2)cc1	0.672*	15.2	nt	nt	nt	nt
Cc1ccc(NC(=O)C(=O)NCCN2CCOCC2)cc1	1.04	5.2	nt	nt	nt	nt
COc1ccc(-c2cc(-c3ccccc3)n[nH]2)c(O)c1	1.26*	42.9*	6.6	11.4	0.929	0.731*
CCC(C)C(C(=O)Nc1ccc(I)cc1)N1C(=O)c2ccccc2C1=O (stereo not given)	0.929	7.6	nt	nt	nt	nt
C=CCO/N=C(/CCC)C1=C(N2CCCC2)CC(C)(C)CC1=O	0.86	21.1	nt	nt	nt	nt
N#Cc1c(N)c(C#N)c(-c2ccco2)c2c1CCCC2	0.963	31.9	17.1	21.1	0.98	0.918
CC(NC(=O)c1ccccc1)C12CC3CC(CC(C3)C1)C2 (stereo not given)	0.942	-6.1	nt	nt	nt	nt
COc1cc(/C=C2\NC(=S)NC2=O)ccc1OC(=O)C12CC3CC(CC(C3)C1)C2	0.682*	6.8	nt	nt	nt	nt
COc1cc(C=C2C(=O)NC(=O)NC2=O)cc([N+](=O)[O-])c1O	0.89	47.8*	34.1	60.0*	0.886	0.946
CCOc1cc(OCC)cc(C(=O)Nc2ccc(F)cc2)c1	1.03	20.3	nt	nt	nt	nt
CCOc1ccc(C(=O)Nc2ccc(NC(=O)c3cc4ccccc4o3)c(OC)c2)cc1[N+](=O)[O-]	1.03	3.2	nt	nt	nt	nt
SMILES	Cy5 interf NS3h	HCV NS3h FP	HCV NS3h conf	SSB FP counter	Cy5 SSB interf	Cy5 interf conf
Cc1ccc(C=C2C(=O)NC(=S)N(c3ccccc3Cl)C2=O)o1	0.959	60.2*	30.9	78.2*	1.02	0.794*
COc1cc(OC)c(C=C2C(=O)NC(=S)NC2=O)cc1Br	1.03	58.9*	15.0	38.1	0.979	0.968
COc1ccc(-c2cc3c(ccc4ccccc43)oc2=O)cc1OC	0.967	10.9	nt	nt	nt	nt
COc1ccc(Nc2nnc(-c3ccc(C(=O)NCCO)cc3)c3ccccc23)cc1	1.06	3.0	nt	nt	nt	nt
CS(=O)(=O)N(CC(=O)Nc1ccccc1Cl)c1cccc(C(F)(F)F)c1	0.835	-4.0	nt	nt	nt	nt
O=C1NC(=S)S/C1=C/c1ccc(-c2cccc(C(=O)O)c2)o1	0.977	67.0*	61.6*	98.8*	0.807	0.791*
